Measured values: PubChem BioAssay AID1706 (The Scripps Research Institute Molecular Screening Center, 2009)
Screen size: about 290,000 compounds; about 400 (0.14%) were called active. The sample holds actives, similar compounds and a random draw of the others, so the mix is not that of the screen. Rule as the data show it: active = inhibition above about 12%; inactive = the rest.

Each compound was assayed against Replicase polyprotein 1ab (Severe acute respiratory syndrome coronavirus) (UniProt P0C6X7) (assay: blockers of SARS 3CLpro peptide cleavage – biochemical, quenched FRET, primary screen (AID 1706)). Conditions: recombinant SARS-CoV 3CLpro, at 6 µM, hits give high values.

| SMILES | inhibition |
| --- | --- |
| CN(Cc1ccccc1)C(=O)c1cccc(C(=O)N(C)Cc2ccccc2)c1 | -1.52% (inactive) |
| Cc1ccc2cccc(OCCCOc3ccccc3CO)c2n1 | -3.15% (inactive) |
| COc1ccc(N2CC(C(=O)NCCS(=O)(=O)N3CCN(c4ccccc4)CC3)CC2=O)cc1 (stereo unspecified) | 0.28% (inactive) |
| CC(Sc1nnc(CNC(=O)c2ccccc2F)n1C)C(=O)Nc1nccs1 (stereo unspecified) | -0.59% (inactive) |
| CC(=O)c1c(C)n(C(C)C)c2ccc(O)cc12 | -1.9% (inactive) |
| O=C(CN1C(=O)C2C3C=CC(C3)C2C1=O)NCC1COc2ccccc2O1 (stereo unspecified) | 2.22% (inactive) |
| Fc1ccccc1/C=N/Nc1cc(N2CCCCC2)ncn1 | 0.22% (inactive) |
| O=C(CN1CCC(NC(=O)Nc2ccccc2)CC1)Nc1cccc([N+](=O)[O-])c1 | -2.45% (inactive) |
| COc1ccc(/C=C2\SC(=O)N(CCC(=O)NCCCn3ccnc3)C2=O)cc1 | -3.79% (inactive) |
| CCOc1ccc(OCc2cccc(C(=O)N(CC)CC)c2)cc1 | -3.35% (inactive) |
| Cc1cccc(-c2noc(CCC(=O)NC3CCCC3)n2)c1 | -2.1% (inactive) |
| CC(Oc1ccccc1)C(=O)Nc1c2c(nn1-c1ccccc1)CS(=O)C2 (stereo unspecified) | -1.62% (inactive) |
| O=C(NCc1ccccc1)c1ccc(S(=O)(=O)Nc2cccc(C(F)(F)F)c2)cc1 | 17.3% (active) |
| COc1cc(C(=O)NCCOC(=O)c2cccc(N(C)C)c2)cc(OC)c1OC | 0.81% (inactive) |
| CC1CCN(Cc2nc3c(c(=O)n(C)c(=O)n3C)n2CCc2ccccc2)CC1 | 0.08% (inactive) |
| O=C(NCc1cccc(C(F)(F)F)c1)c1cccc(S(=O)(=O)N2CCN(Cc3ccccc3)CC2)c1 | 1.65% (inactive) |
| CC(=O)c1cc(C#N)c(N2CCCCC2)nc1C | 5.03% (inactive) |
| COCC1CCN(C(=O)c2ccc3oc(Cc4ccccc4)nc3c2)C1 (stereo unspecified) | 1.1% (inactive) |
| Cc1cc(C)cc(NS(=O)(=O)Cc2ccccc2)c1 | -7.45% (inactive) |
| COC(=O)COc1cccc2c(=O)n(CC(=O)NCCc3ccc(OC)c(OC)c3)ccc12 | 4.26% (inactive) |
| COc1ccccc1CNC(=O)C1CCN(S(=O)(=O)c2ccc3c(c2)OCCO3)CC1 | 0.14% (inactive) |
| CCOC(=O)C1CCCN(CCSc2ccc(C)cc2)C1 (stereo unspecified) | -2.08% (inactive) |
| CCn1c(/C=C/Nc2ccccc2)[n+](CC)c2ccc(C(=O)OCC(F)(F)F)cc21 | -5.62% (inactive) |
| O=C(NCCCN1CCCCC1)C1CC(=O)N(CCc2ccccc2)C1 (stereo unspecified) | -1.63% (inactive) |
| CC(=O)c1cc(-c2ccccc2)[nH]c1N1CCCC1 | 57.1% (active) |
| CC(C)c1ccccc1OCC(O)CN(CC(O)COc1cccc2ccccc12)C(C)C (stereo unspecified) | 3.86% (inactive) |
